This is a sample that favours compounds with a hit; in the whole collection about 1.9% have one here.
MEX-5 binding = C. elegans MEX-5 TCR-2 RNA binding activity; Q9XUB2; MEX-5/FITC-TCR2 RNA binding, fluorescence polarization; hits give low values; activity score (negative = inhibition of binding), % at 10 µM; actives 0.38% (n = 300,000); AID 1832;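 active = inhibition past about -25% in most replicates, and total fluorescence under double the plate's negative control median, limit read from the data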;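 also: 0% = DMSO and -100% = 5 µM competing unlabeled TCR2 RNA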
LANA-H2B inh = blocks KSHV LANA binding to histone H2A/H2B. Q9QR71. cell-free LANA-H2A/H2B peptide, fluorescence polarization. inhibition, % (no concentration beside the values). actives 0.6% (n = 320,000). AID 2629; in the data active = inhibition mostly above about 10%, no sharp cut-off; inactive = mostly below about 6.7%
GLD-1 TGE inh = GLD-1-TGE RNA interaction inhibition (C. elegans); purified GLD-1 + fluorescein TGE RNA, fluorescence polarization; actives 0.44% (n = 320,000); Q17339; AID 2280; inhibition, % at 5.96 µM;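 active = percent inhibition above a per-plate cutoff, the plate mean of test compounds plus 3 SD, cut at about 30% in these data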;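 also: 0% = DMSO wells with GLD-1 and probe and 100% = wells lacking GLD-1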
Target sequence (Q17339 whole entry, looked up): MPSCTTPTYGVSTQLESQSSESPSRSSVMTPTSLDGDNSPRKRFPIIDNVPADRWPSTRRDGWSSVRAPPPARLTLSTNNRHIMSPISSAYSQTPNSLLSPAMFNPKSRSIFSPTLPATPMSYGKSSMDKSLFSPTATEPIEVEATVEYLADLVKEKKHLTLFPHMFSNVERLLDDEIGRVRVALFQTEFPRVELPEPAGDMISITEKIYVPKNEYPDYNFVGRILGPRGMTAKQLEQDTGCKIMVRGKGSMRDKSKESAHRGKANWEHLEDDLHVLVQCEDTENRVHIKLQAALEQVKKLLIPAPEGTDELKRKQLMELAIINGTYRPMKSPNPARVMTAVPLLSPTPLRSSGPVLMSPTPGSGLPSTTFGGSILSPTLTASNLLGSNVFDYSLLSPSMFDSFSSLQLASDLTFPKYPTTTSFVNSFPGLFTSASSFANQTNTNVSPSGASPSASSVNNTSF
Yeast superoxide = lowers age-related superoxide in aged yeast cells. superoxide response (% of plate mean), % at 10 µM. S. cerevisiae aged cells, superoxide DHE fluorescence; hits give low values. actives 0.18% (n = 330,000);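 active = superoxide response under a set limit, about three screen SD below normal, cut at about 65% in these data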;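 also: yeast aged for seven days with compound at 30 °C before DHE staining; 100% = average MFI of all compound-treated wells on the plate with controls excluded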
Bcl-xL primary = Bcl-xL (human) inhibition; AID 2129; Q07817; actives 0.7% (n = 320,000); inhibition, % at 10.9 µM; GST-Bcl-xL / FITC-Bim BH3 peptide fluorescence polarization;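 active = inhibition above the mean of all tested compounds plus 3 SD, cutoff set per campaign, cut at about 30% in these data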;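 also: 0% = DMSO wells and 100% = unlabeled Bim-BH3 peptide competitor; inhibitors lower millipolarization by displacing the labeled peptide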
MCL1 BIM primary = inhibitors of human MCL1 binding to BIM-BH3 peptide; actives 0.68% (n = 320,000); GST-MCL1 / FITC-Bim-BH3 fluorescence polarization; AID 2057; Q07820; inhibition, % at 10.9 µM;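 active = inhibition above the mean inhibition of all tested compounds plus 3 SD, set per campaign, cut at about 40% in these data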;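 also: 0% = DMSO wells and 100% = unlabeled Bim-BH3 peptide control; higher means more loss of mP so more displacement of Bim peptide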
The depositor's hits bear a star.

Results for CCCNC(=O)c1oc2ccc3c(c2c1C)C(O)CC(C)(C)O3 (stereo unspecified) ?
MEX-5 binding: 0; LANA-H2B inh: -3; Yeast superoxide: 96

How did COc1ccc(CN(C2CC2)S(=O)(=O)c2ccccc2Br)cc1 do in these assays?
Yeast superoxide: 104

What do the screens show for `CCOC(=O)c1cc(-c2ccccc2)sc1NC(=O)CSc1nnc(N)s1`?
MEX-5 binding: 2; LANA-H2B inh: active; GLD-1 TGE inh: 1; Yeast superoxide: 99; Bcl-xL primary: 2; MCL1 BIM primary: 4

How did CC(=O)Nc1ccc(S(=O)(=O)N2CCSc3ccccc32)cc1 do in these assays?
LANA-H2B inh: 8; GLD-1 TGE inh: 8; Yeast superoxide: 108

Results for CNCc1ccccc1Sc1cc(O)ccc1O ?
LANA-H2B inh: 0; GLD-1 TGE inh: 11; Yeast superoxide: 106; Bcl-xL primary: 32*; MCL1 BIM primary: 42*

What do the screens show for `CC12COC3(C(=O)Nc4ccc5ccccc5c4)CC1CCC32C` (stereo unspecified)?
MEX-5 binding: -1; LANA-H2B inh: 32*; GLD-1 TGE inh: 4; Yeast superoxide: 90; Bcl-xL primary: 9; MCL1 BIM primary: 11

What do the screens show for `O=C(CCN1C(=O)C2CC=CCC2C1=O)Nc1nc(-c2ccc(F)c(F)c2)cs1` (stereo unspecified)?
LANA-H2B inh: -1; GLD-1 TGE inh: 6; Yeast superoxide: 92; Bcl-xL primary: 4; MCL1 BIM primary: 5

What do the screens show for `CC(C)CC1NC(=O)c2ccc(Cl)cc2-n2c1nc1ccc(Cl)cc1c2=O` (stereo unspecified)?
LANA-H2B inh: 2; GLD-1 TGE inh: 6; Yeast superoxide: 106

How did COc1ccc(CCNC(=O)c2cc(C)oc2C)cc1 do in these assays?
MEX-5 binding: 1; LANA-H2B inh: 14*; GLD-1 TGE inh: -9; Yeast superoxide: 95; Bcl-xL primary: 3; MCL1 BIM primary: 6

What do the screens show for `CC(C)(O)c1cc2ccc(C#Cc3ccsc3)cc2c(=O)o1`?
LANA-H2B inh: -2; GLD-1 TGE inh: 1; Yeast superoxide: 84; Bcl-xL primary: -3; MCL1 BIM primary: 1

What do the screens show for `NC(=O)c1cc([N+](=O)[O-])c(Cl)cc1NCc1cccnc1`?
LANA-H2B inh: 0; GLD-1 TGE inh: 0; Yeast superoxide: 118; Bcl-xL primary: 1; MCL1 BIM primary: -2

Results for COc1ccc(N/C=C2/Sc3ccccc3NC2=O)cc1 ?
MEX-5 binding: -10; LANA-H2B inh: -9; GLD-1 TGE inh: 6; Yeast superoxide: 92; Bcl-xL primary: 7; MCL1 BIM primary: 17

Results for Cc1nc2c3ccccc3nc(NNC(=O)CCC(=O)N3CCCC(C)C3)n2n1 (stereo unspecified) ?
MEX-5 binding: -27*; LANA-H2B inh: -2; GLD-1 TGE inh: 2; Yeast superoxide: 101; Bcl-xL primary: -1; MCL1 BIM primary: 1

How did COc1ccc(N(CC(=O)NCc2cccs2)S(=O)(=O)c2ccc(F)cc2)cc1 do in these assays?
LANA-H2B inh: -6; GLD-1 TGE inh: -2; Yeast superoxide: 88; Bcl-xL primary: -4; MCL1 BIM primary: -3

Results for Cc1ccc2cc(C#N)c(NCCNC(=O)C3CCC3)nc2c1C ?
MEX-5 binding: 2; LANA-H2B inh: 53*; GLD-1 TGE inh: 10; Yeast superoxide: 97; Bcl-xL primary: -2; MCL1 BIM primary: -1

Results for Cc1ccc(NS(=O)(=O)c2cc(C(=O)N(C)C3CCN(C)CC3)ccc2Cl)cc1Cl ?
LANA-H2B inh: 2; GLD-1 TGE inh: 6; Yeast superoxide: 106

Results for O=C(CSc1nc2c(cnn2-c2cccc(Cl)c2)c(=O)[nH]1)NCCC1=CCCCC1 ?
LANA-H2B inh: -2; GLD-1 TGE inh: -3; Yeast superoxide: 61*; Bcl-xL primary: 2; MCL1 BIM primary: 7

What do the screens show for `CCCCn1c(N)c(N(CC(C)C)C(=O)c2ccc([N+](=O)[O-])o2)c(=O)[nH]c1=O`?
GLD-1 TGE inh: 10; Yeast superoxide: 138; Bcl-xL primary: 0; MCL1 BIM primary: 3

How did O=C(OC(C(=O)Nc1ccc(Cl)cc1C(F)(F)F)c1ccccc1)C1=COCCO1 (stereo unspecified) do in these assays?
GLD-1 TGE inh: -1; Yeast superoxide: 115; Bcl-xL primary: -2; MCL1 BIM primary: -5

How did Cc1ccc(S(=O)(=O)NCCNS(=O)(=O)c2ccc(C)cc2)cc1 do in these assays?
MEX-5 binding: -1; LANA-H2B inh: 19*; GLD-1 TGE inh: 2; Yeast superoxide: 108; Bcl-xL primary: -1; MCL1 BIM primary: -2

What do the screens show for `CN1CCN(CCNC(=O)Nc2ccccc2C(F)(F)F)CC1`?
MEX-5 binding: -3; LANA-H2B inh: 17*; GLD-1 TGE inh: -5; Yeast superoxide: 96; Bcl-xL primary: 2; MCL1 BIM primary: -2

How did COc1ccc(NC(=O)CSc2nc3cccnc3n2C)cc1 do in these assays?
MEX-5 binding: 0; LANA-H2B inh: 38*; GLD-1 TGE inh: -2; Yeast superoxide: 111; Bcl-xL primary: -4; MCL1 BIM primary: 3

How did CCCCc1nnc(NC(=O)C(C)Sc2nc(C)cc(=O)[nH]2)s1 (stereo unspecified) do in these assays?
MEX-5 binding: -4; LANA-H2B inh: 12*; GLD-1 TGE inh: 4; Yeast superoxide: 88; Bcl-xL primary: 1; MCL1 BIM primary: 9

What do the screens show for `COc1ccc2cc(CCC(C)=O)ccc2c1`?
MEX-5 binding: 2; LANA-H2B inh: 13*; GLD-1 TGE inh: -3; Yeast superoxide: 100; Bcl-xL primary: 5; MCL1 BIM primary: 7

Results for NC(=O)c1cc(S(=O)(=O)N2CCCC2)ccc1OCCOc1ccccc1 ?
LANA-H2B inh: -10; GLD-1 TGE inh: 0; Yeast superoxide: 140; Bcl-xL primary: 1; MCL1 BIM primary: 5

Results for O=C(COc1cc(F)ccc1[N+](=O)[O-])NCC1CCCO1 (stereo unspecified) ?
LANA-H2B inh: 6; GLD-1 TGE inh: 8; Yeast superoxide: 111

How did O=C(NCC(=O)N1CCN(c2ncccn2)CC1)c1ccccc1OC(F)F do in these assays?
LANA-H2B inh: 5; GLD-1 TGE inh: -8; Yeast superoxide: 113

High-throughput results deposited in PubChem BioAssay by several laboratories.
